{
  "source": "PubChem BioAssay AID743025",
  "about": "(Vanderbilt Specialized Chemistry Center, 2013)",
  "note": "Unmarked numbers belong to inactive results. Active and inactive are the calls of the source.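 The calls were made as follows: active = IC50 below 10 µM at human M5 in a calcium flux test, acting as a negative modulator; inactive = the rest.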",
  "data": [
    {"target": "Muscarinic acetylcholine receptor M5 (Homo sapiens) (UniProt P08912)", "sequence (P08912 whole entry, looked up)": "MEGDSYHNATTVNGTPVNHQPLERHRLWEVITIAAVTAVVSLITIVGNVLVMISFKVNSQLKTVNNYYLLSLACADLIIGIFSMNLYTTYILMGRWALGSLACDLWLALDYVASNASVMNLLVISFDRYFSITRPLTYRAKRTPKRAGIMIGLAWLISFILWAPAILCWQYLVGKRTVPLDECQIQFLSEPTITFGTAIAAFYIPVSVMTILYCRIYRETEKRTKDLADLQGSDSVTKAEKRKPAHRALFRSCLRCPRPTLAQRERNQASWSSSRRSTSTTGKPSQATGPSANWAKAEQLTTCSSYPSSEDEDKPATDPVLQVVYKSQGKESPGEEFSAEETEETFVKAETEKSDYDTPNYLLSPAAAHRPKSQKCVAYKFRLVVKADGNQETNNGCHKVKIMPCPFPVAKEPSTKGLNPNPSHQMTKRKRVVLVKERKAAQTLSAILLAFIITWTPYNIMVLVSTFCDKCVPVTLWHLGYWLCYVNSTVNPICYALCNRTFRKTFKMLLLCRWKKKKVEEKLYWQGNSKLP", "experiment": "inhibition of ACh-evoked M5 calcium signal – cell-based, single concentration, human M5 (AID 743025)", "settings": "CHO-K1 hM5, ACh EC80 calcium flux, Fluo-4; at 10 µM; active compounds read low", "values": [
      {"smiles": "Cc1ccc(C(=O)N2CCN3C(=O)c4ncccc4C23c2ccccc2)cc1", "note": "(stereo unspecified)", "activity remaining": "63.1%"},
      {"smiles": "O=C(c1ccncc1)N1CCN2C(=O)c3ccccc3C12c1ccccc1", "note": "(stereo unspecified)", "activity remaining": "98.6%"},
      {"smiles": "O=C(c1ccc(F)c(F)c1)N1CCN2C(=O)c3ccccc3C12c1ccc(F)cc1", "note": "(stereo unspecified)", "activity remaining": "64.5%"},
      {"smiles": "O=C(c1ccccc1)N1CCN2C(=O)c3ccccc3C12c1ccc(Cl)cc1", "note": "(stereo unspecified)", "activity remaining": "1.2% (active)"},
      {"smiles": "O=C1c2ccccc2C2(c3ccc(Cl)cc3)NCCCN12", "note": "(stereo unspecified)", "activity remaining": "70.4%"},
      {"smiles": "O=C(c1cc(F)cc(F)c1)N1CCN2C(=O)c3ncccc3C12c1ccccc1", "note": "(stereo unspecified)", "activity remaining": "75.2%"},
      {"smiles": "O=C(c1cccc(C(F)(F)F)c1)N1CCCN2C(=O)c3ccccc3C12c1ccc(Cl)cc1", "note": "(stereo unspecified)", "activity remaining": "78.6%"},
      {"smiles": "O=C(c1ccc(OC(F)F)cc1)N1CCN2C(=O)c3ccccc3C12c1ccc(Cl)cc1", "note": "(stereo unspecified)", "activity remaining": "13.3% (active)"},
      {"smiles": "CSc1cccc(NC(=S)N2CCN3C(=O)c4ccccc4C32c2ccccc2)c1", "note": "(stereo unspecified)", "activity remaining": "77.7%"},
      {"smiles": "O=C(c1cc(Cl)cc(Cl)c1)N1CCCN2C(=O)c3ccccc3C12c1ccccc1", "note": "(stereo unspecified)", "activity remaining": "51.9% (active)"},
      {"smiles": "O=C(Nc1ccc(F)cc1)N1CCN2C(=O)c3ccccc3C12c1ccccc1", "note": "(stereo unspecified)", "activity remaining": "84.3%"},
      {"smiles": "O=C(c1ccc(OC(F)(F)F)cc1)N1CCN2C(=O)c3ncccc3C12c1ccccc1", "note": "(stereo unspecified)", "activity remaining": "73.1%"},
      {"smiles": "COc1ccc(C23c4ccccc4C(=O)N2CCN3C(=O)c2ccc(C)cc2)cc1", "note": "(stereo unspecified)", "activity remaining": "68.4%"},
      {"smiles": "O=C(c1ccc(-c2ccccc2)cc1)N1CCN2C(=O)c3ccccc3C12c1ccccc1", "note": "(stereo unspecified)", "activity remaining": "62.7%"},
      {"smiles": "O=C1c2ccccc2C(c2ccccc2)N1c1ccccc1", "note": "(stereo unspecified)", "activity remaining": "82.3%"},
      {"smiles": "O=C(c1ccccc1)N1CCCC1c1ccccc1", "note": "(stereo unspecified)", "activity remaining": "88.8%"},
      {"smiles": "O=C1c2ccccc2C2(c3ccccc3)N1CCN2C(=O)c1c(F)cccc1F", "note": "(stereo unspecified)", "activity remaining": "84%"},
      {"smiles": "O=C(Nc1ccccc1)N1CCN2C(=O)c3ccccc3C12c1ccccc1", "note": "(stereo unspecified)", "activity remaining": "85.4%"},
      {"smiles": "O=C(c1ccc(C(F)(F)F)cc1)N1CCN2C(=O)c3ccccc3C12c1ccc(F)cc1", "note": "(stereo unspecified)", "activity remaining": "70.2%"},
      {"smiles": "O=C(c1ccccc1)N1CCN2C(=O)c3ccccc3C12c1ccccc1", "note": "(stereo unspecified)", "activity remaining": "74.8%"},
      {"smiles": "Clc1ccc(C2(c3ccccc3)CCCN2)cc1", "note": "(stereo unspecified)", "activity remaining": "68.9%"},
      {"smiles": "O=C1c2ccccc2C2(c3ccccc3)NCCN12", "note": "(stereo unspecified)", "activity remaining": "89.3%"},
      {"smiles": "O=C(c1ccc(F)c(F)c1)N1CCN2C(=O)c3ncccc3C12c1ccccc1", "note": "(stereo unspecified)", "activity remaining": "66.4%"},
      {"smiles": "Cc1ccc(C23c4ccccc4C(=O)N2CCN3C(=O)c2ccccc2)cc1", "note": "(stereo unspecified)", "activity remaining": "53.2% (active)"},
      {"smiles": "COc1ccc(C23c4ccccc4C(=O)N2CCN3C(=O)c2ccccc2C)cc1", "note": "(stereo unspecified)", "activity remaining": "49.9% (active)"},
      {"smiles": "COc1ccc(C23c4ccccc4C(=O)N2CCN3C(=O)c2ccccc2)cc1", "note": "(stereo unspecified)", "activity remaining": "73%"},
      {"smiles": "O=C1c2ccccc2C2(c3ccccc3)N1CCN2S(=O)(=O)c1cccc(C(F)(F)F)c1", "note": "(stereo unspecified)", "activity remaining": "80%"},
      {"smiles": "Cc1ccccc1C(=O)N(C)C(c1ccccc1)c1ccccc1", "activity remaining": "81.6%"},
      {"smiles": "O=C(c1ccco1)N1CCN2C(=O)c3ccccc3C12c1ccccc1", "note": "(stereo unspecified)", "activity remaining": "81.3%"},
      {"smiles": "O=C(c1ccccn1)N1CCN2C(=O)c3ncccc3C12c1ccccc1", "note": "(stereo unspecified)", "activity remaining": "73.7%"},
      {"smiles": "O=C(c1ccc(OC(F)(F)F)cc1)N1CCCN2C(=O)c3ccccc3C12c1ccc(Cl)cc1", "note": "(stereo unspecified)", "activity remaining": "76.4%"},
      {"smiles": "O=C1c2ccccc2C2(c3ccccc3)N1CCN2C(=O)C1CC1", "note": "(stereo unspecified)", "activity remaining": "86.4%"},
      {"smiles": "O=C(c1ccc(Br)cc1)c1ccccc1C(=O)N1CCCN(C(=O)c2ccccc2)CC1", "activity remaining": "78.1%"},
      {"smiles": "O=C(c1ccc(Cl)cc1)N1CCN2C(=O)c3ccccc3C12c1ccccc1", "note": "(stereo unspecified)", "activity remaining": "89.9%"},
      {"smiles": "CC(C)Oc1ccc(C(=O)N2CCN3C(=O)c4ccccc4C23c2ccc(Cl)cc2)cc1", "note": "(stereo unspecified)", "activity remaining": "-1.43% (active)"},
      {"smiles": "O=C(c1cc(F)ccc1F)N1CCN2C(=O)c3ccccc3C12c1ccccc1", "note": "(stereo unspecified)", "activity remaining": "76%"}
    ]}
  ]
}
